Source: PubChem BioAssay (several laboratories)
BoNT-F LC inh: BoNT F light chain protease inhibition | Multiplex microsphere protease cleavage assay, flow cytometry | hit rate 0.22% among 360,000 | inhibition, % at 10 µM | AID 588497; in the data active = inhibition above about 35%, passing the limit was not always enough; inconclusive = no clear call, values can overlap the other calls; also: plate controls were buffer without enzyme for full effect and enzyme alone for no effect
Anthrax LF inh2: inhibitors of Bacillus anthracis lethal factor protease. AID 588501. P15917. inhibition, % at 10 µM. multiplex microsphere protease cleavage assay, LF. hit rate 0.12% among 360,000; also: plate controls were buffer without enzyme for full effect and enzyme alone for no effect
Target sequence (P15917 whole entry, looked up): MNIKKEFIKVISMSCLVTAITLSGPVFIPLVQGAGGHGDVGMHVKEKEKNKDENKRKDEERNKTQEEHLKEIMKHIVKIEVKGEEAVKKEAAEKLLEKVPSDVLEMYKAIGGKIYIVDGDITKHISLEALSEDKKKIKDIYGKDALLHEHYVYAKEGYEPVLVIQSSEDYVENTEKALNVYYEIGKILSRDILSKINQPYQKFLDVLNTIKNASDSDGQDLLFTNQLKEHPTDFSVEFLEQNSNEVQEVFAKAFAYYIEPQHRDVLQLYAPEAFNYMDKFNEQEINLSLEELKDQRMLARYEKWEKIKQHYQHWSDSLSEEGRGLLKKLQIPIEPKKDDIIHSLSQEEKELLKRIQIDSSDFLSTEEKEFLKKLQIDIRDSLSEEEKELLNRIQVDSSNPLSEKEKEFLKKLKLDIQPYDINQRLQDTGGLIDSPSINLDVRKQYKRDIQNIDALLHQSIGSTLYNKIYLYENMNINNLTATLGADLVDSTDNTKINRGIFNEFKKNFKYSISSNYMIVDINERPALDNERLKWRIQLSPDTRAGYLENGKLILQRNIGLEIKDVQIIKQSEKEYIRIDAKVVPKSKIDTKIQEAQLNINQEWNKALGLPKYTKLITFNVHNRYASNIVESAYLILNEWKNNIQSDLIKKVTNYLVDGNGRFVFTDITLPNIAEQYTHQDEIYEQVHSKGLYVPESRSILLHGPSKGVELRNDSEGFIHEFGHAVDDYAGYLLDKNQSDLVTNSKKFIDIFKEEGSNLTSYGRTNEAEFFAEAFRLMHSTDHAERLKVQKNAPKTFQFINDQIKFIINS
MazEF act: increases E. coli MazEF RNase cleavage of RNA; FAM/BHQ RNA-DNA oligo cleavage fluorescence, 5 h; hit rate 0.32% among 350,000; activation, % at 20 µM; AID 504720; P0AE70; in the data active = activation above about 50%
PriA SSB inh: inhibitors of Klebsiella pneumoniae PriA binding to SSB C-terminal tail | hit rate 0.6% among 430,000 | AlphaScreen SSBct-PriA binding, biotinylated peptide | inhibition, % at 33 µM; in the data active = inhibition mostly above about 37%, no sharp cut-off; inactive = mostly below about 20%;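 also: plate controls were negative control peptide for no effect and reference peptide for full effect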
BoNT A protease: inhibitors of Botulinum neurotoxin A light chain protease; multiplex microsphere protease substrate cleavage, flow cytometry; inhibition, % at 10 µM; hit rate 0.17% among 360,000; also: plate controls were buffer without enzyme for full effect and enzyme alone for no effect
Autofluor counter: compound fluorescence in toxin protease inhibitor counterscreen. hit rate 3.1% among 360,000. fluorescence intensity (no concentration beside the values). compound autofluorescence counterscreen, microsphere flow cytometry; hits give high values; in the data active = fluorescence intensity above about 16000; inconclusive = no clear call, values can overlap the other calls
* hit, by the source's call; ? = inconclusive; nt = no result shown; + = active, no number. In the library only some 3.3% were active in any assay of this set; here they are far more common. Rule as the data show it, unless noted: active = inhibition above about 30%; inconclusive = no clear call, values can overlap the other calls; inactive = below that.

SMILES	BoNT-F LC inh	Anthrax LF inh2	MazEF act	PriA SSB inh	BoNT A protease	Autofluor counter
Cc1cccc(CSc2nnc(N)n2-c2ccccc2)c1	-1	-7	0	-1	-1	22675*
O=C(O)CC(NC(=O)C12CC3CC(CC(C3)C1)C2)c1ccc(F)cc1 (configuration not stated)	4	-6	-1	-14	-2	3596
Cc1nc(-c2noc(-c3cccnc3)n2)cn1CC(=O)NCc1ccccc1Cl	nt	nt	nt	-34	nt	nt
O=C(CSc1ncn[nH]1)N(C1CCCCC1)C1CCCCC1	-3	2	-3	-16	-1	20145*
COc1ccc(/C=C/C(=O)c2sc(-c3ccccc3)nc2C)cc1	-2	3	3	-14	2	23221*
Cc1sc(NC(=O)Cc2cccc3ccccc23)c(C#N)c1C	nt	nt	nt	-6	nt	nt
Nc1ccccc1-c1csc(-c2ccccc2F)n1	nt	nt	nt	-20	nt	nt
CCOC(=O)c1nn(-c2ccccc2)c(C#N)c1N	-1	-1	5	-9	0	2015
Cc1c(Cl)cccc1Nc1nc(N)nc(CSc2ncccn2)n1	-1	-2	-2	3	0	20532*
O=[N+]([O-])c1cc([N+](=O)[O-])c2ncccc2c1	nt	nt	nt	63*	nt	nt
C/C(CC(=O)Nc1ccccn1)=N\NC(=O)c1ccc2ccccc2c1	-1	-2	7	nt	0	2568
COc1ccc(F)cc1S(=O)(=O)N1CCN(c2cc(C3CC3)ncn2)CC1	nt	nt	nt	-8	nt	nt
COc1ccc(OC)c(NC(=O)CSc2nnc(Cc3cccn3C)n2Cc2ccccc2)c1	nt	nt	nt	39*	nt	nt
COc1ccc(-n2c(SCC(=O)NC3CCCCC3)nc3ccsc3c2=O)cc1	0	0	-2	-8	?	21037*
O=c1cc2c(=O)oc3cc(O)c(O)oc3c2c(O)c1O	-7	-21	55*	6	-3	3521
CN(C)c1cccc(C(=O)N2CCCC[C@H](c3ccc(F)cc3)C2)c1	nt	nt	nt	57*	nt	nt
Cc1cc(C)n2c(SCc3ccc(C#N)cc3)nnc2n1	3	-2	6	-2	1	22207*
Nc1nnnn1/N=C/c1ccccn1	9	-7	0	nt	5	21208*
O=S(=O)(c1ccc2ccccc2c1)N(CC(O)COCc1ccco1)c1ccccc1 (configuration not stated)	-2	-6	0	7	-1	23464*
O=C1CCCC2=C1C(c1ccc(Cl)cc1)n1c(s/c(=C\c3ccc4ccncc4c3)c1=O)=N2 (configuration not stated)	17	22	-44	1	37*	3020
O=C(NCCn1ccc2ccccc21)C1CCCCC1	-5	-1	15	-2	1	5958
O=C(Cn1cnc2c(sc3ccccc32)c1=O)NCc1ccccc1	nt	nt	nt	-12	nt	nt
O=C(NCN1CCN(c2ccccc2F)CC1)c1ccccc1	-2	0	10	-16	-1	23676*
COc1ccccc1C(=O)Nc1nc(-c2ccc(S(=O)(=O)N3CCOCC3)cc2)cs1	-24	-11	-3	-1	-2	4245
CCn1c(SCc2nc3ccccc3c(=O)[nH]2)nnc1-c1ccncc1	-5	3	5	-17	0	10286
SMILES	BoNT-F LC inh	Anthrax LF inh2	MazEF act	PriA SSB inh	BoNT A protease	Autofluor counter
O=C(CSc1ncc(-c2ccc(F)cc2)o1)N1CCN(c2ccccc2F)CC1	nt	nt	nt	-33	nt	nt
O=C(N=c1ccn(-c2nc3ccccc3nc2NS(=O)(=O)c2ccccc2)cc1)c1cccs1	2	0	413*	-15	1	1941
Cc1ccc(S(=O)(=O)Cc2ccc(C(=O)NCCCN3CCCC3=O)o2)cc1	-2	-2	4	-4	-1	20958*
O=c1c2ccc(Cl)cc2[nH]c(=S)n1Cc1cccnc1	7	-4	2	-10	4	21022*
CCNc1nc(NCC)nc(C(=O)NN)n1	-14	-5	-15	83*	1	4432
O=C(Nc1cccn(Cc2c(Cl)cccc2Cl)c1=O)c1ccccc1Cl	-5	-6	-6	-7	?	21806*
CC(=O)Nc1cccc(OCC(O)Cn2cnc3ccccc32)c1 (configuration not stated)	-4	-1	4	-11	?	22621*
O=C(c1ccco1)n1c(=S)nc2ccccn21	2	0	5	-19	1	22668*
